# PubChem BioAssay (NCATS)
# Values joined by “and” are separate entries in the source; they are usually repeats but may differ in a detail not shown here. Equal entries are not always repeated. Inconclusive results are not listed. Where a call stands in place of a potency, no number is given. Values without a mark were called inactive. Active and inactive are the calls of the source. The call rests on the fitted dose curve; in most records, active means well fitted curve in the direction sought with a large enough effect; inconclusive means small, poorly fitted or top-dose-only effect, or another doubt; inactive means no such curve, though single readings can be large; an effect the other way counts as inactive or inconclusive.
# Experiments:
# HEK293 = assay: Cytotoxic Profiling of Annotated Libraries Using Quantitative High-Throughput Screening (AID 1296008); settings: Five cell lines viability, CellTiter-Glo ATP luminescence, 48-72 h; max response: stronger effect = lower value; further: nearly all actives have a fitted effect of over 60% in size
# How it was run: (§1)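 Cytotoxicity was measured as CellTiter-Glo ATP luminescence, read after 10 min at room temperature. Compound treatment of the cells lasted 48 or 72 hr at 37 degrees Celsius in a qHTS format.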
# HaCat [1] = assay: as above; settings: Five cell lines viability, CellTiter-Glo ATP luminescence, 48-72 h; max response: stronger effect = lower value
# How it was run: as §1
# KB-3-1 = assay: as above; settings: Five cell lines viability, CellTiter-Glo ATP luminescence, 48-72 h; max response: stronger effect = lower value
# How it was run: as §1
# NIH3T3 [2] = assay: as above; settings: Five cell lines viability, CellTiter-Glo ATP luminescence, 48-72 h; max response: stronger effect = lower value
# How it was run: as §1
# MCC-13 = assay: qHTS assay to identify novel small-molecules to repurpose for Merkel cell carcinoma treatment (AID 1296009); settings: MCC and control cell lines, CellTiter-Glo viability, 72 h; series mostly up to 46 µM; further: nearly all actives have a fitted effect of over 60% in size
# How it was run: (§2)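 After compound transfer in DMSO, plates were kept 72 hr at 37 degree celsius. Luminescent ATP signal from CellTiter-Glo served as viability measure, normalized against DMSO and no-cell controls.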
# MCC-26 = assay: as above; settings: MCC and control cell lines, CellTiter-Glo viability, 72 h; series mostly up to 46 µM
# How it was run: as §2
# MKL-1 = assay: as above; settings: MCC and control cell lines, CellTiter-Glo viability, 72 h; series mostly up to 46 µM
# How it was run: as §2
# MKL-2 = assay: as above; settings: MCC and control cell lines, CellTiter-Glo viability, 72 h; series mostly up to 46 µM
# How it was run: as §2
# C33A = assay: Primary qHTS to identify gynecologic anti-cancer compounds using libraries of approved drugs and bioactive compounds (AID 1345084); settings: Gynecologic cancer cell panel viability, ATPlite luminescence, 48 h; series mostly up to 57.5 µM; further: nearly all actives have a fitted effect of over 55% in size
# How it was run: (§3)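 Cells, 1,000 per well, plated 16 h, then exposed 48 h at 37 C to compounds. Viability by ATPlite luminescence after 15 min at room temperature.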
# CASKI = assay: as above; settings: Gynecologic cancer cell panel viability, ATPlite luminescence, 48 h; series mostly up to 57.5 µM
# How it was run: as §3
# Es-2 = assay: as above; settings: Gynecologic cancer cell panel viability, ATPlite luminescence, 48 h; series mostly up to 57.5 µM
# How it was run: as §3
# UISO = assay: qHTS assay to identify novel small-molecules to repurpose for Merkel cell carcinoma treatment (AID 1296009); settings: MCC and control cell lines, CellTiter-Glo viability, 72 h; series mostly up to 46 µM; further: nearly all actives have a fitted effect of over 60% in size
# How it was run: as §2
# WaGa = assay: as above; settings: MCC and control cell lines, CellTiter-Glo viability, 72 h; series mostly up to 46 µM
# How it was run: as §2
# CAOV3 = assay: Primary qHTS to identify gynecologic anti-cancer compounds using libraries of approved drugs and bioactive compounds (AID 1345084); settings: Gynecologic cancer cell panel viability, ATPlite luminescence, 48 h; series mostly up to 57.5 µM; further: nearly all actives have a fitted effect of over 55% in size
# How it was run: as §3
# HeLa = assay: as above; settings: Gynecologic cancer cell panel viability, ATPlite luminescence, 48 h; series mostly up to 57.5 µM
# How it was run: as §3
# Hek293T [3] = assay: as above; settings: Gynecologic cancer cell panel viability, ATPlite luminescence, 48 h, control line for the selectivity index; series mostly up to 57.5 µM
# How it was run: as §3
# JEG-3 = assay: as above; settings: Gynecologic cancer cell panel viability, ATPlite luminescence, 48 h; series mostly up to 57.5 µM
# How it was run: as §3
# HACAT [4] = assay: qHTS assay to identify novel small-molecules to repurpose for Merkel cell carcinoma treatment (AID 1296009); settings: MCC and control cell lines, CellTiter-Glo viability, 72 h; series mostly up to 44.8 µM; further: nearly all actives have a fitted effect of over 60% in size
# How it was run: as §2
# NIH3T3 [5] = assay: as above; settings: MCC and control cell lines, CellTiter-Glo viability, 72 h; at 44.8 µM (top of the series) unless noted
# How it was run: as §2
# HEK293T [6] = assay: as above; settings: MCC and control cell lines, CellTiter-Glo viability, 72 h; at 44.8 µM (top of the series) unless noted
# How it was run: as §2
# Potency means the concentration at half of the fitted maximal effect.
smiles,measurement,setting,value
NCC(=O)Nc1ccc(-n2nc(C(F)(F)F)cc2-c2ccc3c(ccc4ccccc43)c2)cc1,Potency,HEK293,166 nM (active) and 1.46 µM (active)
same,max response,HaCat [1],-18.9%
same,Potency,KB-3-1,26.4 µM (active) and 23.1 µM (active)
same,max response,NIH3T3 [2],-0.49%
same,Potency,MCC-13,inactive
same,Potency,MCC-26,inactive
same,Potency,MKL-1,inactive
same,Potency,MKL-2,inactive
same,Potency,C33A,inactive
same,Potency,CASKI,inactive
same,Potency,Es-2,inactive
CC(=O)OCC(=O)[C@@]1(O)[C@H](C)C[C@H]2[C@@H]3C=C(C)C4=Cc5c(cnn5-c5ccccc5)C[C@]4(C)[C@@H]3[C@@H](O)C[C@@]21C,Potency,HEK293,13.2 µM (active)
same,max response,HaCat [1],-6.31%
same,outcome,KB-3-1,inactive
same,Potency,NIH3T3 [2],14.8 µM (active)
same,Potency,MCC-13,inactive
same,Potency,MCC-26,inactive
same,Potency,MKL-1,inactive
same,Potency,MKL-2,7430 nM (active)
same,Potency,UISO,inactive
same,Potency,WaGa,inactive
Cc1cc(Nc2cc(N3CCN(C)CC3)nc(C=Cc3ccccc3)n2)n[nH]1,Potency,HEK293,7.62 µM (active)
same,Potency,HaCat [1],2.7 µM (active)
same,Potency,KB-3-1,3.03 µM (active)
same,Potency,NIH3T3 [2],6.05 µM (active)
same,Potency,MCC-13,9.59 µM (active)
same,Potency,MCC-26,9.59 µM (active)
O=C(c1cncc(Br)c1)N1CCC(N2CCCC2)CC1,max response,HEK293,2.69% and -9.71%
same,max response,HaCat [1],2.29% and 3.12%
same,max response,KB-3-1,1.64%
same,outcome,KB-3-1,inactive
same,max response,NIH3T3 [2],4.3% and 2.16%
same,Potency,MCC-13,inactive
same,Potency,MCC-26,inactive
same,Potency,MKL-1,inactive
same,Potency,MKL-2,inactive
same,Potency,UISO,inactive
same,Potency,WaGa,inactive
same,Potency,C33A,inactive
same,Potency,CAOV3,inactive
same,Potency,CASKI,inactive
same,Potency,Es-2,inactive
same,Potency,HeLa,inactive
same,Potency,Hek293T [3],inactive
same,Potency,JEG-3,inactive
Cc1nc2cnc3ccc(C#Cc4cccnc4)cc3c2n1-c1ccc(C(C)(C)C#N)cc1,Potency,HEK293,0.0743 µM (active)
same,Potency,HaCat [1],1.18 µM (active)
same,Potency,KB-3-1,0.0935 µM (active)
same,Potency,NIH3T3 [2],0.148 µM (active)
CC(C)(C)c1cc(NC(=O)Nc2ccc(-c3cn4c(n3)sc3cc(OCCN5CCOCC5)ccc34)cc2)no1,Potency,HEK293,1.18 µM (active) and 5.8 µM (active)
same,outcome,HaCat [1],inactive
same,max response,KB-3-1,4.76% and -14.7%
same,max response,NIH3T3 [2],-25.4%
same,outcome,NIH3T3 [2],inactive
same,Potency,HACAT [4],inactive
same,Potency,MCC-13,inactive
same,Potency,MKL-1,inactive
same,Potency,MKL-2,inactive
same,outcome,NIH3T3 [5],inactive
same,Potency,UISO,inactive
same,Potency,WaGa,inactive
same,Potency,C33A,inactive
same,Potency,CASKI,inactive
same,Potency,Es-2,inactive
same,Potency,HeLa,inactive
same,Potency,Hek293T [3],inactive
same,Potency,JEG-3,inactive
COc1ccc(CC2SC(=O)NC2=O)cc1C(=O)NCc1ccc(C(F)(F)F)cc1 (stereo not drawn),max response,HEK293,-1.55%
same,outcome,HaCat [1],inactive
same,max response,KB-3-1,-9.05%
same,max response,NIH3T3 [2],2.55%
same,Potency,HACAT [4],inactive
same,Potency,MCC-13,inactive
same,Potency,MCC-26,inactive
same,Potency,MKL-1,inactive
same,Potency,MKL-2,inactive
same,Potency,UISO,inactive
same,Potency,WaGa,inactive
CCCCc1nc2cc(C=CC(=O)NO)ccc2n1CCN(CC)CC,Potency,HEK293,3.72 µM (active)
same,Potency,HaCat [1],4.69 µM (active)
same,Potency,KB-3-1,2.64 µM (active)
same,Potency,NIH3T3 [2],4.18 µM (active)
same,Potency,MCC-13,7.43 µM (active)
same,Potency,MCC-26,8.33 µM (active)
same,Potency,MKL-1,3.32 µM (active)
same,Potency,MKL-2,526 nM (active)
same,Potency,WaGa,372 nM (active)
O=C(C=Cc1c(C(=O)O)[nH]c2cc(Cl)cc(Cl)c12)Nc1ccccc1,outcome,HEK293,inactive
same,max response,HaCat [1],-0.315%
same,max response,KB-3-1,3.7%
same,max response,NIH3T3 [2],1.73%
same,outcome,HEK293T [6],inactive
same,Potency,MCC-13,inactive
same,Potency,MCC-26,inactive
same,Potency,MKL-1,inactive
same,Potency,MKL-2,inactive
same,Potency,UISO,inactive
same,Potency,WaGa,inactive
COc1ccc(-c2cc3c(C)nc(N)nc3n(C3CCC(OCCO)CC3)c2=O)cn1 (stereo not drawn),Potency,HEK293,66.2 nM (active) and 411 nM (active)
same,Potency,HaCat [1],52.6 nM (active) and 2.31 µM (active)
same,Potency,KB-3-1,105 nM (active) and 517 nM (active)
same,Potency,NIH3T3 [2],1.3 µM (active)
same,Potency,MCC-13,1.87 µM (active)
same,Potency,MCC-26,1.32 µM (active)
same,Potency,MKL-1,4.18 µM (active)
same,Potency,MKL-2,166 nM (active)
same,Potency,UISO,166 nM (active)
same,Potency,WaGa,2090 nM (active)
same,Potency,CASKI,1.41 µM (active)
same,Potency,Es-2,2.51 µM (active)
same,Potency,HeLa,7.94 µM (active)
same,Potency,Hek293T [3],1.41 µM (active)
Cn1c(CNc2ccc(C(=N)N)cc2)nc2cc(C(=O)N(CCC(=O)O)c3ccccn3)ccc21,max response,HEK293,-4.52%
same,max response,HaCat [1],-0.657% and -2.49%
same,max response,KB-3-1,-2.52%
same,outcome,KB-3-1,inactive
same,outcome,NIH3T3 [2],inactive
same,Potency,MCC-13,inactive
same,Potency,MCC-26,inactive
same,Potency,MKL-1,inactive
same,Potency,MKL-2,inactive
same,outcome,NIH3T3 [5],inactive [at 17.4 µM]
same,Potency,UISO,inactive
same,Potency,WaGa,inactive
same,Potency,C33A,inactive
same,Potency,CAOV3,inactive
same,Potency,CASKI,inactive
same,Potency,Es-2,inactive
same,Potency,HeLa,inactive
same,Potency,Hek293T [3],inactive
same,Potency,JEG-3,inactive
CC(C)Nc1cc(C(F)(F)F)cc2nc(NC(=O)c3cccnc3)nn12,max response,HEK293,-16.8%
same,max response,HaCat [1],-1.8%
same,outcome,KB-3-1,inactive
same,max response,NIH3T3 [2],3.06% and -1.67%
same,Potency,MCC-13,inactive
same,Potency,MCC-26,inactive
same,Potency,MKL-1,inactive
same,Potency,MKL-2,inactive
same,Potency,UISO,inactive
same,Potency,WaGa,inactive
same,Potency,C33A,inactive
same,Potency,CAOV3,inactive
same,Potency,CASKI,inactive
same,Potency,Es-2,inactive
same,Potency,HeLa,inactive
same,Potency,Hek293T [3],inactive
same,Potency,JEG-3,inactive
